PKM2 act: PKM2 (human) enzyme activation | purified PKM2, Kinase-Glo ATP luminescence, activation; response scale: 0% is enzyme alone, no compound | Potency, µM (top dose mostly 57.5 µM), most hits filed as activators | actives 0.34% (n = 260,000); further: nearly all actives have a fitted effect of over 55% in size
Target sequence (P14618 whole entry, looked up): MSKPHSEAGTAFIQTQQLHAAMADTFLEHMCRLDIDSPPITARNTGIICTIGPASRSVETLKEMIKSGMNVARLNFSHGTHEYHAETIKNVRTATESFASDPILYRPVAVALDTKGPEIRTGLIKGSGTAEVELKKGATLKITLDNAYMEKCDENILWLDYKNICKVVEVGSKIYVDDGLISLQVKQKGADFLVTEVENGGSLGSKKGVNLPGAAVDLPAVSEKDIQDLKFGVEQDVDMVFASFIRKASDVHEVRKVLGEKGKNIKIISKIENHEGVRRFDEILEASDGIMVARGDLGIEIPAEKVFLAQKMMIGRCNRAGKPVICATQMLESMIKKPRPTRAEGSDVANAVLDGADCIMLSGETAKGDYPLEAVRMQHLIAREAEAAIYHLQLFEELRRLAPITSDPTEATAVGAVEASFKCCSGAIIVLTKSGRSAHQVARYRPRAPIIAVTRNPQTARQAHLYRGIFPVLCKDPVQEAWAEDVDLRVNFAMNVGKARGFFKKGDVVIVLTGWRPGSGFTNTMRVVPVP
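hPK-M2, >95% pure; 0.1 mM ADP / 0.5 mM PEP final; imidazole pH7.2 buffer w/ 7 mM MgCl2, 50 mM KCl; 1 h RT; Kinase-Glo lum. Intermediate enzyme activity for dual inhibitor/activator qHTS.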
S-ASM inh: inhibitors of human secretory acid sphingomyelinase; placental ASM, HMU-PC fluorogenic substrate, 60 min; Potency, µM (series often up to 57.5 µM), hits mostly inhibitors; actives 0.006% (n = 340,000); AID 504937
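Fluorogenic HMU-PC substrate (9 uM final) is turned over by placental ASM in 60 min at 37 C after a 10 min compound preincubation. Reaction ended by alkaline stop (pH 10), with fluorescence read at 386/447 nm.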
IL2 activator: activates IL-2 in a cell-based reporter assay; activation, % (series mostly up to about 46 µM); actives 0.065% (n = 360,000); AID 652025; IL-2 activation reporter assay, cell-based qHTS; stimulated with anti-CD3/CD4/CD28 beads; in transgenic mouse T cells; in the data active means activation above about 50%
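Readout is EGFP and DsRed signal by fluorescent plate cytometry after 18 h at 37 degrees C. Transgenic mouse T cells (750/well) received compound for 60 min before bead stimulation (anti-CD3, anti-CD4, anti-CD28); memory T cells served as non-tolerant control.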
Hits are given with their value; [ ] = dose if it differs, or a comment. In the library only some 0.33% were active in any assay of this set; here they are far more common. Unless noted, the call rests on the fitted dose curve; in most records, active means well fitted curve in the direction sought with a large enough effect; inconclusive means small, poorly fitted or top-dose-only effect, or another doubt; inactive means no such curve, though single readings can be large; an effect the other way counts as inactive or inconclusive.

`FC(F)(F)c1cccc(-n2cccc2/C=N/n2cnnc2)c1` gave PKM2 act 20µM, S-ASM inh inactive and IL2 activator inactive.
Screening CCc1ccc(NS(=O)(=O)c2ccc3c(c2)oc(=O)n3C)cc1 returned S-ASM inh inactive and IL2 activator inactive.
Screening O=C(CSc1nccc(=O)[nH]1)N1N=C2/C(=C/c3ccco3)CCCC2C1c1ccco1 (centres undefined) returned PKM2 act inconclusive, S-ASM inh inactive and IL2 activator inactive.
For CCc1nn(-c2cc(Oc3ccccc3)nc(-c3ccccc3)n2)c(N)c1C#N the results were PKM2 act inactive, S-ASM inh inactive and IL2 activator inactive.
For COc1ccc(C(=O)CSc2n[nH]c(=O)[nH]c2=O)cc1 the results were PKM2 act inactive, S-ASM inh inactive and IL2 activator inactive.
Screening COc1cccc(NS(=O)(=O)c2cc3c(cc2C)NC(=O)CO3)c1 returned PKM2 act 1.78µM, S-ASM inh inactive and IL2 activator inactive.
Cc1nnc(NC(=O)c2sc3nc(-c4cccs4)cc(C(F)(F)F)c3c2N)s1 was read as PKM2 act inactive, S-ASM inh inactive and IL2 activator inactive.
Screening N#CC1=C(N)Oc2cc(O)ccc2C1c1cccnc1 (centres undefined) returned PKM2 act inactive, S-ASM inh inactive and IL2 activator inactive.
O=C1OC(c2ccccc2)=C/C1=C/N1CCOCC1 was read as PKM2 act 15.8µM, S-ASM inh inactive and IL2 activator inactive.
`CCOc1ccccc1OCc1nn2c(COc3ccccc3)nnc2s1` gave PKM2 act inactive, S-ASM inh inactive and IL2 activator inactive.
`O=C(Nc1ccccc1C(F)(F)F)C1CCN(C(=O)Cc2ccccc2)CC1` gave PKM2 act inactive, S-ASM inh inactive and IL2 activator inactive.
S=c1[nH]c2ccc3ccccc3c2[nH]1 was read as PKM2 act inactive, S-ASM inh inactive and IL2 activator inactive.
Screening CN(C)/C(CN1CCOCC1)=C1\N=C(c2ccccc2)OC1=O returned PKM2 act inactive, S-ASM inh inactive and IL2 activator inactive.
For Cc1cc(SCc2ccccc2C)nc(=O)[nH]1 the results were S-ASM inh inactive and IL2 activator inactive.
`Cc1cc(C)c(OCC(=O)Nc2nnn(C)n2)c(Br)c1` gave PKM2 act inactive, S-ASM inh inactive and IL2 activator inactive.
Screening Cc1ccc(-c2nc(C=Nc3ccc(O)cc3)c(O)o2)cc1 returned PKM2 act inactive, S-ASM inh inactive and IL2 activator 77.
`CC1CCN(C(=O)C2CCC(CNS(=O)(=O)c3cccc4cccnc34)CC2)CC1` (centres undefined) gave PKM2 act inactive.
For Cn1c(=O)c(C(=O)COc2ccc(C#N)cc2)c(N)n(Cc2ccccc2)c1=O the results were PKM2 act inactive, S-ASM inh inactive and IL2 activator inactive.
Cc1cc(NC(=O)CSc2ncn(-c3ccccc3)n2)no1 was read as PKM2 act 25.1µM, S-ASM inh inactive and IL2 activator inactive.
Screening Cc1cnc(NC(=O)CSCc2c(C)noc2C)s1 returned S-ASM inh inactive and IL2 activator inactive.
Screening CC(C)n1c(NCc2ccccc2O)nc2ccccc21 returned PKM2 act inactive, S-ASM inh inactive and IL2 activator inactive.
For COc1ccc(/C=N/Nc2nc(-c3ccc(C)cc3)c(NC(C)=O)s2)cc1 the results were PKM2 act inconclusive, S-ASM inh inactive and IL2 activator inactive.
For CCOC(=O)Cn1c(=O)c(-c2cc(Br)ccc2N)nc2ccccc21 the results were PKM2 act inactive, S-ASM inh inactive and IL2 activator 152.
For O=C1c2ccccc2NC(c2ccc(-c3ccccc3F)o2)N1O (centres undefined) the results were S-ASM inh inactive and IL2 activator inactive.
For O=C1NC(=O)/C(=C\c2ccccc2OCc2cccc([N+](=O)[O-])c2)N1 the results were PKM2 act inactive, S-ASM inh inactive and IL2 activator inactive.
For CCn1c(C)cc(/C=C2/NC(=O)N(Cc3ccccc3F)C2=O)c1C the results were PKM2 act inactive, S-ASM inh inactive and IL2 activator inactive.
Cn1ncc(SCc2ccccc2)c(Cl)c1=O was read as PKM2 act 17.8µM, S-ASM inh inactive and IL2 activator inactive.
Screening CN(c1ccccc1)S(=O)(=O)c1ccc(C(=O)NCc2cccs2)cc1 returned PKM2 act inactive, S-ASM inh inactive and IL2 activator inactive.
Cn1ncc(Cl)c1C(=O)Nc1cccc(Cl)c1 was read as PKM2 act inactive, S-ASM inh inactive and IL2 activator inactive.
For O=C(O)c1ccccc1N/N=C/c1c(Sc2nnnn2-c2ccccc2)nc2ccccn2c1=O the results were PKM2 act inactive, S-ASM inh inactive and IL2 activator inactive.
Cc1occc1-c1nnc(SCC(=O)N2CCOCC2)n1Cc1ccco1 was read as PKM2 act 25µM, S-ASM inh inactive and IL2 activator inactive.
Cc1cccc(-n2nnnc2SCn2nnc3ccccc3c2=O)c1 was read as PKM2 act 16µM, S-ASM inh inactive and IL2 activator inactive.
N#CC1=C(N)Oc2cc(O)ccc2C1c1ccncc1 (centres undefined) was read as PKM2 act 20µM, S-ASM inh inactive and IL2 activator inactive.
`N#C/C(=C/c1ccc(N2CCOCC2)o1)c1ccc(Br)cc1` gave PKM2 act 14µM, S-ASM inh inconclusive and IL2 activator inactive.
COc1ccc(C(C)(C)C)cc1NC(=O)CCN1C(=O)NC(C)(C)C1=O was read as S-ASM inh inactive and IL2 activator inactive.
`CSc1cccc(NS(=O)(=O)c2ccc3c(c2)oc(=O)n3C)c1` gave PKM2 act 7.94µM, S-ASM inh inactive and IL2 activator inactive.
Screening C/C(N)=C(/C#N)C(=O)COC(=O)CSc1ccc2ccccc2c1 returned PKM2 act inactive, S-ASM inh inactive and IL2 activator inactive.
`Cc1ccc(NC(=O)c2nc[nH]c2C(=O)N2CCc3ccccc3C2)cc1` gave S-ASM inh inactive and IL2 activator inactive.
For C[C@@H]1CCCCO[C@H](CN(C)C(=O)Nc2cccc3ccccc23)[C@@H](C)CN([C@H](C)CO)C(=O)c2cc(N(C)C)ccc2O1 the results were IL2 activator inactive.
Cc1cccc(-n2nnnc2SCC(=O)Nc2cccc(S(N)(=O)=O)c2)c1 was read as PKM2 act 5µM, S-ASM inh inactive and IL2 activator inactive.
For CN1C[C@@H]2[C@@H]3C(=O)N(Cc4ccccc4)C(=O)[C@@H]3[C@](Cc3ccccc3)(C1=O)N2C(=O)c1ccc(Cl)c(Cl)c1 the results were S-ASM inh inactive and IL2 activator inactive.
`C/C(CCc1oc2c(Br)cc(Br)cc2c1-c1ccc(C)o1)=N\O` gave PKM2 act 16µM, S-ASM inh inactive and IL2 activator inactive.
CCc1sc(C(C2C(=O)CC(C)(C)CC2=O)C2C(=O)CC(C)(C)CC2=O)cc1[N+](=O)[O-] was read as PKM2 act 22.4µM, S-ASM inh inactive and IL2 activator inactive.
